VDR inhibitor – Inhibitors of the vitamin D receptor (VDR): qHTS. AID 504847, 2011. Potency, µM, for the others: max response, negative = inhibition, usual class: inhibitors. VDR-SRC2-3 peptide fluorescence polarization, 2 h. Vitamin D3 receptor (Homo sapiens), P11473. actives 0.93% (n = 400,000); further: on the % scale 0 is the no-effect control and ±100 the full control effect
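Fluorescence polarization assay of small-molecule disruption of VDR binding to coregulator peptide SRC2-3. Compounds and controls pin-transferred, then read after 2 h incubation at ambient room temperature.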
G9a inh – qHTS Assay for Inhibitors of Histone Lysine Methyltransferase G9a; AID 504332, 2011; Potency, µM (highest dose often 102 µM), for inactives: at the top dose activity, negative = inhibition, hits mostly inhibitors; actives 8.8% (n = 350,000); G9a H3K9 monomethylation, AlphaScreen, 2 h; further: on the % scale 0 is the no-effect control and ±100 the full control effect; nearly all actives have a fitted effect of over 75% in size
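Compounds were preincubated with 20 nM G9a for 15 min, after which biotinylated H3K9 peptide (500 nM) and SAM (20 uM) started a 2 h room-temperature reaction. Monomethylated product was quantified by antibody-based AlphaScreen chemiluminescence.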
HP1b chromo inh – HTS for Inhibitors of HP1-beta Chromodomain Interactions with Methylated Histone Tails; Chromobox protein homolog 1 (Homo sapiens), P83916; AlphaScreen HP1-beta / biotin-H3K9me3 peptide binding; Potency, µM (doses to about 114 µM), without a hit: top-dose activity change, negative = inhibition, usual class: inhibitors; actives 0.56% (n = 390,000); AID 540317, 2011; further: nearly all actives have a fitted effect of over 70% in size
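AlphaScreen: HP1-beta (50 nM) preformed 30 min with biotin-H3(1-18)K9me3 peptide (50 nM) in PBS pH 7.4, 0.01% Tween-20. Compound added for 30 min at RT, then streptavidin donor/nickel chelate acceptor beads (10 ug/mL) for 30 min.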
JMJD2A Tudor inh – qHTS Assay for Inhibitors of JMJD2A-Tudor Domain; Lysine-specific demethylase 4A (Homo sapiens), O75164; Potency, µM (doses to about 114 µM), for inactives: at the highest dose activity change, negative = inhibition, hits mostly inhibitors; AlphaScreen JMJD2A-Tudor / H3K4me3 peptide binding; actives 4.4% (n = 390,000); further: on the % scale 0 is the no-effect control and ±100 the full control effect; nearly all actives have a fitted effect of over 50% in size
Target sequence (O75164 whole entry, looked up, the tested form may be a part): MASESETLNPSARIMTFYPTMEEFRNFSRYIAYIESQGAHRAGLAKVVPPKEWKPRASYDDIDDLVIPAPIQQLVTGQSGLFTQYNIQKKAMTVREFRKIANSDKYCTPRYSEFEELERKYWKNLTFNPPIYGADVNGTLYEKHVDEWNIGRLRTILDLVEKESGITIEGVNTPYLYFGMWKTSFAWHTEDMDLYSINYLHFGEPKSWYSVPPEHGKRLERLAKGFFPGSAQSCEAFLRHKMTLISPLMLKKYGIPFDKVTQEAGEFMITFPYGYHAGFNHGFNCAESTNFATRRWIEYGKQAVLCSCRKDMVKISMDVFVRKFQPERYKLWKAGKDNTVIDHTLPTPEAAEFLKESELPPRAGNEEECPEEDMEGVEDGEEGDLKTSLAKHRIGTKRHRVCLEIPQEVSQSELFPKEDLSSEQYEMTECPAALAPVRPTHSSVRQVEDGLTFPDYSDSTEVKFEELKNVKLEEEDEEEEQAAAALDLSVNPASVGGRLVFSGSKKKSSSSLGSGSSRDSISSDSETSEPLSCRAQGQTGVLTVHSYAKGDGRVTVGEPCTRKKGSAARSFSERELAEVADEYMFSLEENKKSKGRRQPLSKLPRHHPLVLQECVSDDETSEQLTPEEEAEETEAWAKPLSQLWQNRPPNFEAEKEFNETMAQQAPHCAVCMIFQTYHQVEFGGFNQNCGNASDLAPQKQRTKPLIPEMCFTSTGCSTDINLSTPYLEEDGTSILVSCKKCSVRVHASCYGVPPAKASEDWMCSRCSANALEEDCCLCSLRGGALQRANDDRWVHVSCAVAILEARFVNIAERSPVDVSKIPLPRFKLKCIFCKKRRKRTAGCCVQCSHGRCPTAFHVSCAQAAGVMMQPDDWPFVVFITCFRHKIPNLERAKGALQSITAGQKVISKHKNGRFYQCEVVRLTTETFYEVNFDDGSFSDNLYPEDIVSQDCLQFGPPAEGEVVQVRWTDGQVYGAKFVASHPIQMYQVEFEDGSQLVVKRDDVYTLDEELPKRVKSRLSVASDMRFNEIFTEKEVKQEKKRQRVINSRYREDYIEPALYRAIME
BAZ2B block – qHTS Assay for Inhibitors of BAZ2B. actives 4.4% (n = 360,000). AID 504333, 2011. Bromodomain adjacent to zinc finger domain protein 2B (Homo sapiens), Q9UIF8. Potency, µM (titrated, usually from 114 µM), for the others: at the highest dose activity change, negative = inhibition, actives largely listed as inhibitors. AlphaScreen BAZ2B-H3K14Ac peptide displacement; further: on the % scale 0 is the no-effect control and ±100 the full control effect; nearly all actives have a fitted effect of over 60% in size
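BAZ2B 50 nM plus b-H3(5-23)K14Ac 50 nM, PBS pH 7.4/0.01% Tween-20, 30 min RT; compound added (max 110 uM), 30 min RT; streptavidin donor/Ni-chelate acceptor beads 10 ug/mL final, 20 min dark; AlphaScreen read.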
PLK1 PBD inh – qHTS for Inhibitors of PLK1-PDB (polo-like kinase 1 - polo-box domain): Primary Screen | Serine/threonine-protein kinase PLK1 (Homo sapiens), P53350 | Plk1 PBD binding of FITC phosphopeptide, fluorescence polarization | Potency, µM, inactives show max response, negative = inhibition, most hits filed as inhibitors | actives 2.8% (n = 360,000) | AID 720504, 2013; further: series mostly up to about 57 µM; on the % scale 0 is the no-effect control and ±100 the full control effect; nearly all actives have a fitted effect of over 65% in size
* marks the source's active call; other numbers are inactive results; ? = inconclusive; . = no result given; [ ] = dose if it differs, or a comment. In the library only some 11% were active in any assay of this set; here they are far more common. The call rests on the fitted dose curve; in most records, active means well fitted curve in the direction sought with a large enough effect; inconclusive means small, poorly fitted or top-dose-only effect, or another doubt; inactive means no such curve, though single readings can be large; an effect the other way counts as inactive or inconclusive. Potency means the concentration at half of the fitted maximal effect.

SMILES | VDR inhibitor | G9a inh | HP1b chromo inh | JMJD2A Tudor inh | BAZ2B block | PLK1 PBD inh
Cc1occc1C(=O)Nc1cccc(C(=O)O)c1 | 6% | 1%[59 µM] | 8% | -14% | 0% | -9%
COc1cccc(OCc2nnc(SCc3cc(=O)[nH]c4ccccc34)o2)c1 | -14% | -42% | ? | -8%[11.4 µM] | -26% | 24µM*
COc1ccc(C(=O)NNC(=S)NC(=O)c2cccs2)cc1 | 5% | 40µM* | 28% | -21% | -12% | -19%
Cc1ccc(Nc2nc(C)cc(C)n2)c(C(=O)O)c1 | 5% | 8.9µM* | -9% | 0% | 0% | .
OC(c1ccccc1)c1nc(-c2ccc(F)c(Cl)c2)cs1 (stereo not drawn) | . | . | . | . | . | -8%
O=C(Nc1nc(-c2ccccn2)cs1)c1ccco1 | -9% | 20µM* | -22% | 56µM* | 7.9µM* | ?
CCOc1ccc(N2C(=O)C(Cl)=C(N3CCOCC3)C2=O)cc1 | 28µM* | 50µM* | 25% | -27% | -29% | -20%
[N-]=[N+]=NCC/C=C\C1NS(=O)(=O)OCC1O (stereo not drawn) | -11% | 7% | 29% | -13% | -4% | -7%
COc1cc(C(=S)N2CCC(C)CC2)ccc1O | -24% | 7.9µM* | -25% | -23% | -26% | 24µM*
CN(C)c1ccc(N=Nc2ccc(C(=O)O)cc2)cc1 | ? | 10µM* | -25%[57 µM] | 25µM* | 35µM* | ?
O=C(/C=C/c1c(F)cccc1Cl)c1ccc(O)cc1 | 79µM* | -22% | 27% | -15% | -24% | -10%
CCOCCCNCc1ccc(OCc2ccccc2Cl)cc1 | -2% | 5%[59 µM] | 28% | -1% | 8% | 2%
Cc1ccc(-n2c(-c3ccncc3)n[nH]c2=S)cc1C | 3% | 5µM* | 14% | 5µM* | -1% | -5%
O=C(CN1CCN(c2ccccc2O)CC1)NC(=O)NCc1ccco1 | 14% | 0%[59 µM] | 12% | -29% | -11% | -19%
COc1ccc(C(C)=O)cc1COC(=O)CCNS(=O)(=O)c1ccc(C(C)=O)cc1 | 3% | 6% | 15% | -8% | -19% | -21%
c1ccc(Cn2c(SCc3nc4ccccc4s3)nnc2-c2ccco2)cc1 | -24% | 7.1µM* | ? | 32µM* | ? | 21µM*
Cc1cc(C)cc(NC(=S)/C(=C(\[O-])c2ccc(Cl)cc2Cl)[n+]2ccccc2)c1 | -14% | ? | -8% | 1%[11.4 µM] | ? | 30µM*
O=C(C[n+]1ccccc1)Nc1ccccc1Br | -3% | 0.32µM* | 62% | 2% | 25µM* | 6%
O=C1C=C(N2CCOCC2)CO1 | -6% | . | 30% | -14% | . | 2%
Cc1ccc(C)c(N2CCN(C(=O)CSc3ccsc3[N+](=O)[O-])CC2)c1 | -4% | 32µM* | -16% | ? | ? | -22%
Cc1ccc(NC(=O)Cn2cc3c(n2)CCC(C)C3)cc1C (stereo not drawn) | 4% | -2%[59 µM] | 11% | -17% | 2% | .
C/C(N)=C(/C#N)C(=O)CSc1nnc(Nc2cccc(C)c2C)s1 | 18% | ? | 18% | -20% | ? | -24%
Cc1nn(C)c(C)c1CCC(=O)N1CCCC(N2CCN(c3ccc(F)cc3)CC2)C1 (stereo not drawn) | -9% | ? | 39% | 5% | 0% | -1%

Bioassay records deposited in PubChem BioAssay by National Center for Advancing Translational Sciences (NCATS).
